Among all 5,500 compounds or so, about 2,000 (36%) were called active. Not shown: some 18% with an inconclusive outcome. No stated cut-off is given here; in the data, active means normalized growth mostly below about 0.91 (no sharp cut-off); inconclusive means no clear call, values can overlap the other calls; inactive means mostly above about 0.92. Some of the results follow.
Test: chemical genetic growth profiling, strain panel (AID 1159580);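 further: tested at 20 µM; growth read once vehicle control cultures reached saturation at 30 °C; 1 = growth at the plate median or of vehicle wells; lower values mean less growth of the strain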
Conditions: growth OD

Measured: normalized growth

Cc1cccc(C)c1NC(=O)C1CCCCN1C (configuration not stated)
inactive: S. cerevisiae deletion strains, locus YJR075W, strain HOC1, active compounds read low 1 | S. cerevisiae deletion strains, locus YKL009W, strain mrt4, active compounds read low 1.04 | S. cerevisiae deletion strains, locus YKL068W, active compounds read low 0.999 | S. cerevisiae deletion strains, locus YKL085W, strain MDH1 (second series), active compounds read low 1 | S. cerevisiae deletion strains, locus YKL085W, strain MDH1, active compounds read low 1 | S. cerevisiae deletion strains, locus YKL160W, strain elf1, active compounds read low 0.994 | S. cerevisiae deletion strains, locus YKL190W, strain CNB1, active compounds read low 0.982 | S. cerevisiae deletion strains, locus YKR001C, strain vps1, active compounds read low 1.01 | S. cerevisiae deletion strains, locus YKR026C, strain gcn3, active compounds read low 0.979 | S. cerevisiae deletion strains, locus YKR091W, strain srl3, active compounds read low 0.994 | S. cerevisiae deletion strains, locus YLL001W, strain dnm1, active compounds read low 0.99 | S. cerevisiae deletion strains, locus YLL026W, active compounds read low 0.991 | S. cerevisiae deletion strains, locus YLL041C, strain sdh2, active compounds read low 1 | S. cerevisiae deletion strains, locus YLR027C, strain aat2, active compounds read low 0.992 | S. cerevisiae deletion strains, locus YLR039C, strain RIC1, active compounds read low 1.01 | S. cerevisiae deletion strains, locus YLR058C, strain SHM2, active compounds read low 1 | S. cerevisiae deletion strains, locus YLR102C, strain apc9, active compounds read low 1.02 | S. cerevisiae deletion strains, locus YLR113W, strain HOG1, active compounds read low 1.01 | S. cerevisiae deletion strains, locus YLR221C, strain rsa3, active compounds read low 0.996 | S. cerevisiae deletion strains, locus YLR258W, strain gsy2, active compounds read low 0.991 | S. cerevisiae deletion strains, locus YLR262C, strain YPT6 (second series), active compounds read low 0.986 | S. cerevisiae deletion strains, locus YLR262C, strain YPT6, active compounds read low 0.996 | S. cerevisiae deletion strains, locus YLR268W, strain sec22, active compounds read low 1.02 | S. cerevisiae deletion strains, locus YLR320W, strain mms22, active compounds read low 0.976 | S. cerevisiae deletion strains, locus YLR330W, strain CHS5, active compounds read low 1.01 | S. cerevisiae deletion strains, locus YLR342W, strain FKS1 (second series), active compounds read low 1.03 | S. cerevisiae deletion strains, locus YLR342W, strain FKS1, active compounds read low 0.992 | S. cerevisiae deletion strains, locus YLR357W, strain rsc2, active compounds read low 0.972 | S. cerevisiae deletion strains, locus YLR370C, strain arc18, active compounds read low 0.978 | S. cerevisiae deletion strains, locus YLR371W, strain rom2, active compounds read low 1.02 | S. cerevisiae deletion strains, locus YLR384C, strain iki3, active compounds read low 0.985 | S. cerevisiae deletion strains, locus YLR418C, strain cdc73, active compounds read low 1.03 | S. cerevisiae deletion strains, locus YML016C, strain PPZ1, active compounds read low 1 | S. cerevisiae deletion strains, locus YML032C, strain rad52, active compounds read low 0.998 | S. cerevisiae deletion strains, locus YML120C, strain ndi1, active compounds read low 0.987 | S. cerevisiae deletion strains, locus YML124C, strain tub3, active compounds read low 1.02 | S. cerevisiae deletion strains, locus YMR058W, strain fet3, active compounds read low 0.988 | S. cerevisiae deletion strains, locus YMR078C, strain ctf18, active compounds read low 1.01 | S. cerevisiae deletion strains, locus YMR125W, strain sto1, active compounds read low 0.98 | S. cerevisiae deletion strains, locus YMR129W, active compounds read low 0.995 | S. cerevisiae deletion strains, locus YMR205C, strain PFK2, active compounds read low 0.976 | S. cerevisiae deletion strains, locus YMR223W, strain ubp8, active compounds read low 0.998 | S. cerevisiae deletion strains, locus YMR231W, strain pep5, active compounds read low 0.985 | S. cerevisiae deletion strains, locus YMR263W, strain SAP30, active compounds read low 0.997 | S. cerevisiae deletion strains, locus YMR307W, strain GAS1, active compounds read low 0.985 | S. cerevisiae deletion strains, locus YNL067W, strain RPL9B, active compounds read low 0.996 | S. cerevisiae deletion strains, locus YNL071W, strain lat1, active compounds read low 0.989 | S. cerevisiae deletion strains, locus YNL128W, strain TEP1, active compounds read low 1.01 | S. cerevisiae deletion strains, locus YNL153C, strain GIM3, active compounds read low 1.01 | S. cerevisiae deletion strains, locus YNL183C, strain NPR1, active compounds read low 0.963 | S. cerevisiae deletion strains, locus YNL209W, strain ssb2, active compounds read low 0.987 | S. cerevisiae deletion strains, locus YNL233W, strain BNI4, active compounds read low 1.01 | S. cerevisiae deletion strains, locus YNL248C, strain rpa49, active compounds read low 0.976 | S. cerevisiae deletion strains, locus YNL250W, strain rad50, active compounds read low 0.999 | S. cerevisiae deletion strains, locus YNL271C, strain bni1, active compounds read low 1.01 | S. cerevisiae deletion strains, locus YNL298W, strain CLA4, active compounds read low 1.01 | S. cerevisiae deletion strains, locus YNL307C, strain MCK1, active compounds read low 1.02 | S. cerevisiae deletion strains, locus YNL322C, strain KRE1 (second series), active compounds read low 0.966 | S. cerevisiae deletion strains, locus YNL322C, strain KRE1, active compounds read low 1.01 | S. cerevisiae deletion strains, locus YNR049C, strain mso1, active compounds read low 0.99 | S. cerevisiae deletion strains, locus YNR052C, strain pop2, active compounds read low 1 | S. cerevisiae deletion strains, locus YOL006C, strain TOP1, active compounds read low 1.02 | S. cerevisiae deletion strains, locus YOL012C, strain htz1 0.844 | S. cerevisiae deletion strains, locus YOL147C, strain pex11, active compounds read low 1.01 | S. cerevisiae deletion strains, locus YOR001W, strain rrp6, active compounds read low 0.974 | S. cerevisiae deletion strains, locus YOR061W, strain CKA2, active compounds read low 1 | S. cerevisiae deletion strains, locus YOR069W, strain VPS5, active compounds read low 0.999 | S. cerevisiae deletion strains, locus YOR070C, strain gyp1, active compounds read low 0.991 | S. cerevisiae deletion strains, locus YOR080W, strain dia2, active compounds read low 0.981 | S. cerevisiae deletion strains, locus YOR083W, strain WHI5, active compounds read low 0.989 | S. cerevisiae deletion strains, locus YOR106W, strain vam3, active compounds read low 1.01 | S. cerevisiae deletion strains, locus YOR136W, strain idh2, active compounds read low 1.02 | S. cerevisiae deletion strains, locus YOR144C, strain elg1, active compounds read low 1.01 | S. cerevisiae deletion strains, locus YOR184W, strain ser1, active compounds read low 1.02 | S. cerevisiae deletion strains, locus YOR231W, strain MKK1, active compounds read low 1.03 | S. cerevisiae deletion strains, locus YOR265W, strain rbl2, active compounds read low 1 | S. cerevisiae deletion strains, locus YOR270C, strain vph1, active compounds read low 0.981 | S. cerevisiae deletion strains, locus YOR290C, strain snf2, active compounds read low 0.999 | S. cerevisiae deletion strains, locus YOR316C, strain cot1, active compounds read low 1.01 | S. cerevisiae deletion strains, locus YPL051W, strain arl3, active compounds read low 0.993 | S. cerevisiae deletion strains, locus YPL055C, strain LGE1, active compounds read low 0.992 | S. cerevisiae deletion strains, locus YPL078C, strain atp4, active compounds read low 0.997 | S. cerevisiae deletion strains, locus YPL106C, strain sse1, active compounds read low 0.98 | S. cerevisiae deletion strains, locus YPL240C, strain hsp82, active compounds read low 1 | S. cerevisiae deletion strains, locus YPL241C, strain CIN2, active compounds read low 0.999 | S. cerevisiae deletion strains, locus YPL256C, strain CLN2, active compounds read low 1.01 | S. cerevisiae deletion strains, locus YPR119W, strain clb2, active compounds read low 1.02 | S. cerevisiae deletion strains, locus YPR141C, strain kar3, active compounds read low 1.01 | S. cerevisiae deletion strains, locus YPR163C, strain tif3, active compounds read low 1.02 | S. cerevisiae deletion strains, locus YPR167C, strain met16, active compounds read low 1.01 | S. cerevisiae deletion strains, strain wtn01, active compounds read low 1.01 | S. cerevisiae strains, strain wild type, active compounds read low 0.992
